In PubChem BioAssay (NCI):
Compounds without any hit were thinned out: in the full panel of roughly 79,000, 15% have a hit. Calls of active or inactive are those of the source. Cut-off read from the data, not from the text of the source: active = growth inhibition above about 70%; inactive = the rest.

Assay: NCI Yeast Anticancer Drug Screen. Data for the cln2 rad14 strain (AID 165);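 note: 0% = growth equal to vehicle treated cultures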
Details: S. cerevisiae cln2 rad14 strain, stronger effect = higher value; at 50.0 µM unless noted
Procedure, shortened: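 Each compound was tested on cln2 rad14 yeast. Inhibition of growth was calculated against vehicle-exposed controls.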

SMILES | growth inhibition
O=C(OCC1OCOC2C(COC(=O)c3ccccc3)OCOC12)c1ccccc1 (stereo not given) | 4.8% (inactive)
CCOC(=O)/N=N/C(C)(C)OC(C)=O | -39.7% (inactive)
CC(=O)CC(C[N+](=O)[O-])c1ccccc1 (stereo not given) | -28.5% (inactive)
O=c1cc(-c2ccccc2)[nH]c2c(F)ccc(F)c12 | 11.3% (inactive)
CCCN(CCC)C(=O)c1ccccc1C | -14.1% (inactive)
OCC(O)COc1ccc(F)cc1 (stereo not given) | 4.55% (inactive)
CN(C)CCC(C#N)c1ccccc1 (stereo not given) | -26.4% (inactive)
COc1cc(/C=C/C(=O)O)ccc1O | -48% (inactive)
COC(=O)c1c(C)nc(C)c(N=O)c1-c1ccccc1C(F)(F)F | 20.1% (inactive)
Cc1c2ccccc2nc(CS(C)(=O)=O)[n+]1[O-] | -51.6% (inactive)
O=P1(NC23CC4CC(CC(C4)C2)C3)OC(CCl)=NC1c1ccc(C2N=C(CCl)OP2(=O)NC23CC4CC(CC(C4)C2)C3)cc1 (stereo not given) | -12.8% (inactive)
CN(C)C(=O)NCCN(CCNC(=O)N(C)C)C(=O)N(C)C | -28.3% (inactive)
CCOC(=O)C(=O)C(NC(=O)Cc1ccccc1)C(=O)OCC (stereo not given) | -15.8% (inactive)
CN(/C(=N/C(=S)NCc1ccccc1)SCc1ccccc1)c1ccccc1 | 9.45% (inactive)
CC1Sc2ccccc2-c2[nH]c3ccccc3c21 (stereo not given) | 5% (inactive)
Cc1nc(-c2ccc(N=Cc3ccc(N4CCC5(CCCCC5)CC4)cc3)cc2)cs1 | 18.6% (inactive)
Cc1cc(=O)c2c(o1)C(=O)c1occc1C2=O | 5.85% (inactive)
COC1CCC2C3CCC(C3)C12 (stereo not given) | 5.05% (inactive)
O=C(c1ccc(Cl)cc1)c1ccccc1C(=O)c1ccc(Cl)cc1 | -4.45% (inactive)
CCOC(=S)SCC(=O)CSC(=S)OCC | 9.7% (inactive)

SMILES | growth inhibition
CCCCN(CCCC)C(=O)c1cccc(C)c1 | -16.4% (inactive)
CCC(O)C(C)(C)[N+](=O)[O-] (stereo not given) | -2.05% (inactive)
COc1c2c(cc3c1C(CCCc1ccccc1)N(C)CC3)OCO2 (stereo not given) | 11.5% (inactive)
CCCCNC(=O)/C(=C\c1ccc(OC)c(OC)c1)NC(=O)c1ccccc1 | -1.75% (inactive)
NC(=O)Nc1nc2ccccc2[nH]1 | -0.3% (inactive)
COC(=O)c1c(C)ccc(C)c1Nc1cc(C)ccc1C | 9.55% (inactive)
CCOC(=O)c1cnc2sc3ccc4ccccc4c3n2c1=O | 36.1% (inactive)
O=C1c2ccccc2C(=O)N1CCCCCCS(=O)(=O)Cl | -16.9% (inactive)
CCS(=O)(=O)/C=C/c1cccs1 | -47.6% (inactive)
O=C(N/N=C(\c1nc2ccc(Cl)cc2[nH]c1=O)C(O)c1ccccc1Cl)c1ccncc1 (stereo not given) | 18.7% (inactive)
CCCC(=O)NC1CCCCC1 | 26.5% (inactive)
CCCCCP(=O)(O)O.[Cu+2] | -40% (inactive)
C=C1CC2(OC1=O)c1ccccc1C=Cc1ccccc12 | 48.8% (inactive)
c1ccc(CN2CCOC2)cc1 | 11% (inactive)
CCOC1=Nc2ccccc2C1(C)CCO (stereo not given) | -62.2% (inactive)
CC1NC(=O)OC12CCCCC2 (stereo not given) | -27.6% (inactive)
CCCOC(=O)C1C(=O)CC(c2ccccc2)C1c1ccccc1 (stereo not given) | -4.15% (inactive)
COc1ccc(-c2oc(=O)c3ccccc3c2-c2ccccc2)cc1 | 9.4% (inactive)
C=C1CCCC(C)(C)[C@@H]1CC/C(C)=C/Cn1c2cccc(=O)c-2nc2ccccc21 | 2.4% (inactive)
C[C@H](CCC1=NCCN1)[C@H]1CC[C@H]2[C@@H]3CC[C@@H]4C[C@H](O)CC[C@]4(C)[C@H]3CC[C@]12C | 91.6% (active)

Assay: NCI Yeast Anticancer Drug Screen. Data for the bub3 strain (AID 167)
Details: S. cerevisiae bub3 mutant strain, stronger effect = higher value; at 50.0 µM unless noted
Procedure, shortened: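 Mutant yeast screening strain plus compound; vehicle-treated cultures serve as the 0% inhibition reference.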

SMILES | growth inhibition
O=C(OCC1OCOC2C(COC(=O)c3ccccc3)OCOC12)c1ccccc1 (stereo not given) | 13.7% (inactive)
CCOC(=O)/N=N/C(C)(C)OC(C)=O | -20.4% (inactive)
CC(=O)CC(C[N+](=O)[O-])c1ccccc1 (stereo not given) | -21.6% (inactive)
O=c1cc(-c2ccccc2)[nH]c2c(F)ccc(F)c12 | -34.9% (inactive)
CCCN(CCC)C(=O)c1ccccc1C | 18.4% (inactive)
OCC(O)COc1ccc(F)cc1 (stereo not given) | -6.25% (inactive)
CN(C)CCC(C#N)c1ccccc1 (stereo not given) | -3.8% (inactive)
COc1cc(/C=C/C(=O)O)ccc1O | -12.3% (inactive)
COC(=O)c1c(C)nc(C)c(N=O)c1-c1ccccc1C(F)(F)F | 12.4% (inactive)
Cc1c2ccccc2nc(CS(C)(=O)=O)[n+]1[O-] | -16.7% (inactive)
O=P1(NC23CC4CC(CC(C4)C2)C3)OC(CCl)=NC1c1ccc(C2N=C(CCl)OP2(=O)NC23CC4CC(CC(C4)C2)C3)cc1 (stereo not given) | -35.1% (inactive)
CN(C)C(=O)NCCN(CCNC(=O)N(C)C)C(=O)N(C)C | -18.8% (inactive)
CCOC(=O)C(=O)C(NC(=O)Cc1ccccc1)C(=O)OCC (stereo not given) | -0.25% (inactive)
CN(/C(=N/C(=S)NCc1ccccc1)SCc1ccccc1)c1ccccc1 | 38.1% (inactive)
CC1Sc2ccccc2-c2[nH]c3ccccc3c21 (stereo not given) | 31.7% (inactive)
Cc1nc(-c2ccc(N=Cc3ccc(N4CCC5(CCCCC5)CC4)cc3)cc2)cs1 | 6.1% (inactive)
Cc1cc(=O)c2c(o1)C(=O)c1occc1C2=O | -6.1% (inactive)
COC1CCC2C3CCC(C3)C12 (stereo not given) | -12.9% (inactive)
O=C(c1ccc(Cl)cc1)c1ccccc1C(=O)c1ccc(Cl)cc1 | 23% (inactive)
CCOC(=S)SCC(=O)CSC(=S)OCC | 50.2% (inactive)

SMILES | growth inhibition
CCCCN(CCCC)C(=O)c1cccc(C)c1 | 53.2% (inactive)
CCC(O)C(C)(C)[N+](=O)[O-] (stereo not given) | -0.8% (inactive)
COc1c2c(cc3c1C(CCCc1ccccc1)N(C)CC3)OCO2 (stereo not given) | 9.75% (inactive)
CCCCNC(=O)/C(=C\c1ccc(OC)c(OC)c1)NC(=O)c1ccccc1 | -35% (inactive)
NC(=O)Nc1nc2ccccc2[nH]1 | -7.7% (inactive)
COC(=O)c1c(C)ccc(C)c1Nc1cc(C)ccc1C | 5.65% (inactive)
CCOC(=O)c1cnc2sc3ccc4ccccc4c3n2c1=O | 51.3% (inactive)
O=C1c2ccccc2C(=O)N1CCCCCCS(=O)(=O)Cl | -7.35% (inactive)
CCS(=O)(=O)/C=C/c1cccs1 | 4.8% (inactive)
O=C(N/N=C(\c1nc2ccc(Cl)cc2[nH]c1=O)C(O)c1ccccc1Cl)c1ccncc1 (stereo not given) | 30.9% (inactive)
CCCC(=O)NC1CCCCC1 | -24.1% (inactive)
CCCCCP(=O)(O)O.[Cu+2] | -31.6% (inactive)
C=C1CC2(OC1=O)c1ccccc1C=Cc1ccccc12 | 47.5% (inactive)
c1ccc(CN2CCOC2)cc1 | -2.2% (inactive)
CCOC1=Nc2ccccc2C1(C)CCO (stereo not given) | -5% (inactive)
CC1NC(=O)OC12CCCCC2 (stereo not given) | -7.5% (inactive)
CCCOC(=O)C1C(=O)CC(c2ccccc2)C1c1ccccc1 (stereo not given) | 1.25% (inactive)
COc1ccc(-c2oc(=O)c3ccccc3c2-c2ccccc2)cc1 | 2.6% (inactive)
C=C1CCCC(C)(C)[C@@H]1CC/C(C)=C/Cn1c2cccc(=O)c-2nc2ccccc21 | -17.4% (inactive)
C[C@H](CCC1=NCCN1)[C@H]1CC[C@H]2[C@@H]3CC[C@@H]4C[C@H](O)CC[C@]4(C)[C@H]3CC[C@]12C | 91.1% (active)
